Assay results from paper PMC7819943, “Rice protein-binding microarrays: a tool to detect cis-acting elements near promoter regions in rice”.
Over roughly 68,000 sequences, “fluorescence intensity (a.u.)” has its median near 9,100; the highest 2% begin near 16,000. The list comes from a sample in which the highest values are over-represented; it also holds similar and randomly drawn sequences.

These sequences were tested against OsWRKY34 (Oryza sativa, UniProt Q0JBA9 1-250) (assay: protein-binding microarray (RPBM); PBS, 2% BSA, 51.3 ng/ul salmon testes DNA, 50 uM zinc acetate, 200 nM TF, 25 C, 1 h; high values mean tight binding). Conditions: protein: recombinant; tags: N-terminal polyhistidine and DsRed monomer fusion (pET32a); label: CyDye5-dUTP incorporated in the synthesized complementary strand; 3' TTTTT single-stranded linker to array surface; dsDNA, one strand shown.
Chain of OsWRKY34 (Q0JBA9 entry or part of it): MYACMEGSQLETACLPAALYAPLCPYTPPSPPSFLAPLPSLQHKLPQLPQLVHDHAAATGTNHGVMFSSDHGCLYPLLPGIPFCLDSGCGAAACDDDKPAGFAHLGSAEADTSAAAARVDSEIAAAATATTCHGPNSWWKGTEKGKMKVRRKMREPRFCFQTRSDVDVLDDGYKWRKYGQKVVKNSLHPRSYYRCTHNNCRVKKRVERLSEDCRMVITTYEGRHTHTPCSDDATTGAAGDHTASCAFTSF
In short: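 A custom Agilent array was converted to double-stranded form by primer extension with Cy5-dUTP and blocked with 2% BSA. Protein at 200 nM in PBS with 2% BSA, salmon testes DNA and 50 µM zinc acetate was applied for 1 h at 25 °C, followed by washing. The proteins were polyhistidine–DsRed N-terminal fusions of transcription factors, expressed in E. coli BL21-CodonPlus and Ni–NTA-purified. The binding signal is per-feature fluorescence intensity (arbitrary units) from an Axon 4000B scanner.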

Sequence | binding signal
ATTTTGTTTCTCCTTGGTTGGTTTTGCTTCACCTAGATCACGGAGTCACCTAGTGCAG | 11200 fluorescence intensity (a.u.)
TGTGTTGGATCGGTTGGACGCGCTCACTCGGTTTGGTTTGCGGAGTCACCTAGTGCAG | 9730 fluorescence intensity (a.u.)
TGTTTTGGCTTTGGTCCCTTGCTTTTCTTTGGAGGTTGGACGGAGTCACCTAGTGCAG | 10400 fluorescence intensity (a.u.)
GGTGGGTGTTTTAATGTGACATGATATTTGTGGTTGGGTTCGGAGTCACCTAGTGCAG | 21700 fluorescence intensity (a.u.)
TAACCAGAGTAAATTTTTGGCCAACTTAAGTGCTTTCATACGGAGTCACCTAGTGCAG | 9070 fluorescence intensity (a.u.)
CACCCAAGCCAAGCCCACGACCCGCACCGCAACACGCACACGGAGTCACCTAGTGCAG | 8520 fluorescence intensity (a.u.)
GTTTTGTATGGTTCTCTGGATATATTACTGCCTGTAAATTCGGAGTCACCTAGTGCAG | 8320 fluorescence intensity (a.u.)
ATCATTCCTAACTGCCTGGTCGTACTTCTCTGTATTTTGTCGGAGTCACCTAGTGCAG | 17500 fluorescence intensity (a.u.)
TTTTTAGGGTGTGGGTATTAGTTGGAAAATACAATAAATGCGGAGTCACCTAGTGCAG | 9530 fluorescence intensity (a.u.)
ATTTCTTGGAGACCGTTGACTCCTCTCTCTCTATTTCCATCGGAGTCACCTAGTGCAG | 12400 fluorescence intensity (a.u.)
CTCCCTCCGTTTCTAAATATTTGATACCGTTGACTTTTTACGGAGTCACCTAGTGCAG | 22300 fluorescence intensity (a.u.)
TACTTGGCTATACTATTAAACTTGCTCTCGCACCATCTTTCGGAGTCACCTAGTGCAG | 9680 fluorescence intensity (a.u.)
TCTTCATTTCCGTGTTCAGCAGCTTTGCAATAATTTCTATCGGAGTCACCTAGTGCAG | 11900 fluorescence intensity (a.u.)
TTCCTCTACATTCTACGTCCGGTTGGATTTTGCATGCGATCGGAGTCACCTAGTGCAG | 8640 fluorescence intensity (a.u.)
AGTGTTGACCAGCTTTGACCACCTTACCCAACTCCTTGTGCGGAGTCACCTAGTGCAG | 17200 fluorescence intensity (a.u.)
GTGCATGTGTAGGGAGGGCACAATGGAGGGGTGTTTTTTTCGGAGTCACCTAGTGCAG | 15000 fluorescence intensity (a.u.)
CTACCCTATGCTATGAGACCGCTCTTATTCCGGGGTTTAACGGAGTCACCTAGTGCAG | 9760 fluorescence intensity (a.u.)
ACTCCTCTGCATGCTTTTTTTTTCCCTTCAGTTTCAGTTGCGGAGTCACCTAGTGCAG | 11200 fluorescence intensity (a.u.)
ATCATTTAATTCCTGCGTTTTTCCTGCGATTCAATCAAACCGGAGTCACCTAGTGCAG | 11300 fluorescence intensity (a.u.)
ACTTTTTAACCAACGTTTGACCATTCGTCTTATTCAAATTCGGAGTCACCTAGTGCAG | 10600 fluorescence intensity (a.u.)
AAACTGGGCCATATCGGTTGGTTTTTGCTCTCTACGTCTCCGGAGTCACCTAGTGCAG | 9280 fluorescence intensity (a.u.)
TTCCTTTTGTGTTGTTTCCCTTTCAGTTTCATCTTTTGCTCGGAGTCACCTAGTGCAG | 8110 fluorescence intensity (a.u.)

Sequence | binding signal
GTCATATGGCACCATGCTTGCTCTCCACTCTTCAATCAGTCGGAGTCACCTAGTGCAG | 9490 fluorescence intensity (a.u.)
GGGGCGGAAACGGGCGAGGGAGGCGCGGGGAGGGTTTAAACGGAGTCACCTAGTGCAG | 22600 fluorescence intensity (a.u.)
CGGGGCCCAACGAGGTGGCGCCGTGGCTGGTGGGGCGGGTCGGAGTCACCTAGTGCAG | 9270 fluorescence intensity (a.u.)
CGCTCCGCGATTCGTGTTGGTTCTTTTTTTTGTTTCTTGGCGGAGTCACCTAGTGCAG | 8470 fluorescence intensity (a.u.)
GGGTTTTGGAGTGGTGGTGGTGGAGGATTGGAGTTGGGGTCGGAGTCACCTAGTGCAG | 11600 fluorescence intensity (a.u.)
CCAGTGAATTACATTTTTGCCCGATCCCGTCGCGAACTCCCGGAGTCACCTAGTGCAG | 8750 fluorescence intensity (a.u.)
GCATCGTGGGGTGTGGGTGGCGGTTTTGGAGGGGAGAGGTCGGAGTCACCTAGTGCAG | 23200 fluorescence intensity (a.u.)
TACTGGTCGTCTGGTCTACTCCGTCTCTCCTCTTCTCTCCCGGAGTCACCTAGTGCAG | 12200 fluorescence intensity (a.u.)
CTCTGCACGTTTCTTTCCCCTAACAAATACATGTACACACCGGAGTCACCTAGTGCAG | 9590 fluorescence intensity (a.u.)
AGAATTCCGATCGCCACCCCGCGGTTCTGCTCTCGCCGGCCGGAGTCACCTAGTGCAG | 9150 fluorescence intensity (a.u.)
CTCACCTACCGCATCTGTGTTCCTTTTGCTTTCTTTCTTTCGGAGTCACCTAGTGCAG | 18100 fluorescence intensity (a.u.)
GTGGGTTTTTTTTTTTGGTTTGTTTCTTCCTCTGGCCATTCGGAGTCACCTAGTGCAG | 19800 fluorescence intensity (a.u.)
CTTGGATTCTGAGGTGGGCTTGAACTTGATATGAATTAGGCGGAGTCACCTAGTGCAG | 8100 fluorescence intensity (a.u.)
ACGGTTGTGTATTTCATAGTAGGGTGTAAATGTACGCTGACGGAGTCACCTAGTGCAG | 8030 fluorescence intensity (a.u.)
AATATTCGACGCCGTTCACTTTTTTAAATATGTTTGACCACGGAGTCACCTAGTGCAG | 9820 fluorescence intensity (a.u.)
TTTCTTGATTTGGTTGGGATTGGTTGTTCTTGGGCTTATCCGGAGTCACCTAGTGCAG | 18900 fluorescence intensity (a.u.)
CCGCCACATGCTGCTGCCGCCCCAGCCGTCGGCTGCTTCTCGGAGTCACCTAGTGCAG | 8560 fluorescence intensity (a.u.)
GCCGGAGTCCATCGCCCTACATTGCCCACCAACCGCACGCCGGAGTCACCTAGTGCAG | 10200 fluorescence intensity (a.u.)
ATACTCTCATTTTTGTTTGCTCTATTCTTTGCTTTTAGAACGGAGTCACCTAGTGCAG | 10200 fluorescence intensity (a.u.)
AGGCGAGCGAGACGGCGGCGGGCGGGCGGGGCGGGCGACGCGGAGTCACCTAGTGCAG | 14800 fluorescence intensity (a.u.)
TTGGTGAGAACAGCCTTATCTCTATCGCTTTACTCTCTCTCGGAGTCACCTAGTGCAG | 8150 fluorescence intensity (a.u.)
CTTTTTATCTCAAATTTGAAAACTTTCAACTTGGATTTGACGGAGTCACCTAGTGCAG | 8520 fluorescence intensity (a.u.)

Sequence | binding signal
GGAATATTCTCACATCTCAGCCATCCATTTTCCATCTCAACGGAGTCACCTAGTGCAG | 9090 fluorescence intensity (a.u.)
CCTTATACTGTCTCACTTGTCTCACACTGAAACCGTTTTCCGGAGTCACCTAGTGCAG | 8410 fluorescence intensity (a.u.)
AACGATTTGCATGTCATACAGATACATCACATTTCTTTCTCGGAGTCACCTAGTGCAG | 8520 fluorescence intensity (a.u.)
CTCTCTCACTCTTCTCCCTCTTCTCACCACCAGACGCCATCGGAGTCACCTAGTGCAG | 8850 fluorescence intensity (a.u.)
GATCAACGAACACTCGTGGGCCGTAGGCGGAGGCGCAAGTCGGAGTCACCTAGTGCAG | 62600 fluorescence intensity (a.u.)
GATAGTGTCCCACGCATGCGTCCACGAGTCCTCGACGCAACGGAGTCACCTAGTGCAG | 9120 fluorescence intensity (a.u.)
GTCATCCTGTTTCACTGCTAGCTCTCCCTAAATTTTGAAACGGAGTCACCTAGTGCAG | 8490 fluorescence intensity (a.u.)
GCCTCTGCCCATCGCATCGATCCCCGCCGTCCCTCCACCCCGGAGTCACCTAGTGCAG | 11000 fluorescence intensity (a.u.)
TTATGAGGGTAAGTTTGTATTTGTCATATTTGGGTTGCTACGGAGTCACCTAGTGCAG | 8110 fluorescence intensity (a.u.)
TTTACCTCTCTGCCGGCCTTTGCACGCTTGTAGCCCACCACGGAGTCACCTAGTGCAG | 9670 fluorescence intensity (a.u.)
GCACCAACCATCTCACCCGTCCGACGTGGCAGCAGCAACCCGGAGTCACCTAGTGCAG | 8770 fluorescence intensity (a.u.)
TGGGAGGAGGGAGGGAGGAGGAGGGCGGAGATAGGTGGTGCGGAGTCACCTAGTGCAG | 11400 fluorescence intensity (a.u.)
CCAAGACCGCACCCGTATAAAGCCGCAGACCTCTCTCTCCCGGAGTCACCTAGTGCAG | 10100 fluorescence intensity (a.u.)
CTGCCGCGCTTCGTCGCCGCGCTCGCCCGTCTTTCGCTCTCGGAGTCACCTAGTGCAG | 8230 fluorescence intensity (a.u.)
CTCGTCGTCGCCTCCGCTCCTTGCGCCATCTCGCGGCGCCCGGAGTCACCTAGTGCAG | 9480 fluorescence intensity (a.u.)
TTTGGATTGGGTTTGGTGGTTGGGTGGGAGGGAGGGAGCTCGGAGTCACCTAGTGCAG | 28600 fluorescence intensity (a.u.)
ACCCTCCGTTTCTAAATATTTAACACCGTTGACTTTTTAGCGGAGTCACCTAGTGCAG | 23700 fluorescence intensity (a.u.)
TGGCGCGTGGGAGGGTCAGCCTAGGGCGTCGGAGGGGCGGCGGAGTCACCTAGTGCAG | 13400 fluorescence intensity (a.u.)
ATGATCATAGCCATTTTTCCTCGCTTTAAATATTTGCTACCGGAGTCACCTAGTGCAG | 8490 fluorescence intensity (a.u.)
CTGGATTGATTGGGAGTGTTGGGTTTCGGGCTAGATCTGGCGGAGTCACCTAGTGCAG | 9850 fluorescence intensity (a.u.)
GCCTGCCTGTCTGCCTCCGCGTCTTTTCTGCTGCCCACATCGGAGTCACCTAGTGCAG | 19500 fluorescence intensity (a.u.)
TTTCTTTTCATATATTTTTGTTTATTTTCTCTCATTTCTCCGGAGTCACCTAGTGCAG | 11300 fluorescence intensity (a.u.)

Sequence | binding signal
CATCGGATATTGTATTATGGTGTTGTATGGGTTGTTCGGGCGGAGTCACCTAGTGCAG | 14000 fluorescence intensity (a.u.)
AAGGGGATCGGAGATGCCGCTGGGCAAGTACTACTGCGACCGGAGTCACCTAGTGCAG | 29900 fluorescence intensity (a.u.)
CCTAAATGGTTTTGCTTGGACACTTCTGGTTACCTTGCATCGGAGTCACCTAGTGCAG | 11900 fluorescence intensity (a.u.)
AGCAGATGGAGTATATCTTTAGCTAATTAAGCTATAGCTACGGAGTCACCTAGTGCAG | 23000 fluorescence intensity (a.u.)
ATGGATGGGGATTCATTTGTTTGGTGAGTAGTGGTCGGGTCGGAGTCACCTAGTGCAG | 9800 fluorescence intensity (a.u.)
GGGGCTGTTTGGTTTCCAGGGACTTATTCCAAGTCCCTGTCGGAGTCACCTAGTGCAG | 9750 fluorescence intensity (a.u.)
CTGTTGTGTTGTGTTGTAATATGATTATGTGGGTGCTTATCGGAGTCACCTAGTGCAG | 8390 fluorescence intensity (a.u.)
ATTCCGCGCGCCGCCGCCGTCGCCGCCGCCGACGTCGCCGCGGAGTCACCTAGTGCAG | 8920 fluorescence intensity (a.u.)
ACCAAACCCACGGCCTGGCCCACTGTCAGTACTAAGATAGCGGAGTCACCTAGTGCAG | 9120 fluorescence intensity (a.u.)
GACCACTAGCAGCCTCGTAACGTTTGCCTCATTTCATCAGCGGAGTCACCTAGTGCAG | 10500 fluorescence intensity (a.u.)
TGAAAGGGGTTGATGTGTGGTGAAGGGTAGGTAATTTGTACGGAGTCACCTAGTGCAG | 10700 fluorescence intensity (a.u.)
AGATGACGCCGTTGACTTTTTATCACATGTTTAACCATTCCGGAGTCACCTAGTGCAG | 42300 fluorescence intensity (a.u.)
ATCTTAAGCTGTCCTTTTTCATGCCGAGTCAGAGTTTCATCGGAGTCACCTAGTGCAG | 9130 fluorescence intensity (a.u.)
ACCATTATTCTGTTGTCAACTGCATGCCGCAACAAACTGACGGAGTCACCTAGTGCAG | 8420 fluorescence intensity (a.u.)
ACGTTGTTTGTGTCACGCTTCTCAAATCCCTTGGTGTTCTCGGAGTCACCTAGTGCAG | 11700 fluorescence intensity (a.u.)
GCCGTATCTTCTGCGTTGACCAGATCCTTCACTGTCACGCCGGAGTCACCTAGTGCAG | 19200 fluorescence intensity (a.u.)
GAGGTCTACTGTTATTGGGGATTCTTTTTGGGTGGGGTGGCGGAGTCACCTAGTGCAG | 31300 fluorescence intensity (a.u.)
ATCGACCCTTGCGCGGACTCCGCTCTCTTGTTGACCACCTCGGAGTCACCTAGTGCAG | 14600 fluorescence intensity (a.u.)
ACACCGTTGACTTTTCGACTAACGTTTGACCATTTGTTTTCGGAGTCACCTAGTGCAG | 49300 fluorescence intensity (a.u.)
